Screening data as filed in PubChem.
Most compounds without a hit are left out; they make up all but 6.1% or so of the library.
D1 antagonist: Antagonist of Human D 1 Dopamine Receptor: qHTS; D(1A) dopamine receptor (Homo sapiens), P21728; HEK293 TREx D1 cells, calcium flux, dopamine EC80; stronger effect = lower value; activity change, negative = inhibition, % at 10 µM; 360,000 tested, 3.2% active; AID 504652, 2011; in the data active = activity change below about -30%; note: % is set by controls: 0 for no effect and ±100 for the full control effect
Target sequence (P21728 whole entry, looked up): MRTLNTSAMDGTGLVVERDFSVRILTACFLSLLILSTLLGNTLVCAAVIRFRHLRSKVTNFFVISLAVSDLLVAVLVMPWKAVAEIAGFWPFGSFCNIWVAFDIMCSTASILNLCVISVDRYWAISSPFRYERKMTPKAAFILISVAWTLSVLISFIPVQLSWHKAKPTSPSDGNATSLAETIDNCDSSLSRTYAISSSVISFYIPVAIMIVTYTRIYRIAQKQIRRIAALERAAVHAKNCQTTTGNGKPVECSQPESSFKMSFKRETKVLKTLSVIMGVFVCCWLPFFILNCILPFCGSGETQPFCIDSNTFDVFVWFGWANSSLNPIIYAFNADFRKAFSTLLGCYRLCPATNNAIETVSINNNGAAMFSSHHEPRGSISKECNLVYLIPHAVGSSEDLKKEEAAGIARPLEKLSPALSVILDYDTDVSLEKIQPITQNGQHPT
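Kinetic fluorescence of a calcium dye serves as the read-out. D1-expressing Hek293 Trex cells, induced overnight at 30 C, are exposed to compound for 180 s before an EC80 dopamine addition, then read 180 s further.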
D3 antag: qHTS of D3 Dopamine Receptor Antagonist: qHTS; max response, negative = inhibition, %; 360,000 tested, 2.5% active; D3R cells, DiscoveRx beta-arrestin luminescence, antagonist mode; stronger effect = lower value; in the data active = max response below about -50%; note: % is set by controls: 0 for no effect and ±100 for the full control effect
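Cells expressing the human receptor were seeded at 1500 cells/well, incubated overnight at 37 degrees C in 5% CO2, then exposed to library compounds with dopamine controls for 90 minutes at 37 degrees C before luminescent detection.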
DRD3 agonist: qHTS of D3 Dopamine Receptor Agonist: qHTS; D(3) dopamine receptor (Homo sapiens), P35462; max activation, %; 410,000 tested, 0.58% active; D3R DiscoveRx beta-arrestin cells, luminescence, 90 min; in the data active = max activation above about 30%; note: 0% is about no effect
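Agonist-mode cell screen: cells plated at 1500/well and incubated overnight at 37 °C, then exposed to library compounds for 90 min at 37 °C. Detection reagent was added for 30–60 min at room temperature, and luminescence was read.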
D1 potentiator: Potentiators of Human D1 Dopamine Receptor: qHTS; D(1A) dopamine receptor (Homo sapiens), P21728; HEK293 TREx D1 cells, calcium flux, dopamine EC20 potentiation; potentiation, % at 10 µM; 360,000 tested, 0.036% active; AID 504651, 2011; in the data active = potentiation above about 30%; note: 0% is about no effect
D1 ag: Allosteric Agonists of the Human D1 Dopamine Receptor: qHTS | HEK293 T-REx D1 cells, calcium flux, agonist mode | 360,000 tested, 1% active | activation, % at 2 µM | D(1A) dopamine receptor (Homo sapiens), P21728; in the data active = activation above about 30%; note: 0% is about no effect
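Inducible HEK293 T-REx D1 cells, force-coupled to calcium signalling, were plated at 4000 cells/well with tetracycline and held overnight at 30 C. After no-wash calcium dye loading, compound-evoked calcium rise over 180 s flagged agonists.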
Active calls of the source: *; u = inconclusive; x = no result given; ! = repeats disagree.

SMILES	D1 antagonist	D3 antag	DRD3 agonist	D1 potentiator	D1 ag
Cc1ccc(N=C2c3ccccc3C(=O)C2[N+](=O)[O-])cc1C (stereo not given)	-7	-58*	-4	-4	3
O=C(Nc1ccc(Cl)cn1)c1ccc2[nH]c(=O)c(=O)[nH]c2c1	-30*	8	2	-2	1
COc1ccc(N(C(=O)c2ccco2)S(=O)(=O)c2cc(OC)ccc2OC)cc1	-35*	0	-5	-18	4
COc1ccc(Sc2ncnc3onc(C)c23)cc1	-42*	-16	-1	-3	-1
O=C(NC1CCCCC1)c1cccc2c1C(=O)c1ccc(-c3ccc(OC(F)(F)F)cc3)cc1S2(=O)=O	x	7	-20	x	x
Cc1[nH]c(-c2ccc(F)cc2)cc1C(=O)N1CCN(c2cccc(Cl)c2)CC1	3	u	4	-2	0
CCOC(=O)[C@]12CCCC=C1N(Cc1cccc3ccccc13)C(=O)[C@H](CC(=O)N1CCCC1)C2	x	12	9	x	x
CCc1c(C)[nH]c2c1C(=O)C(CN1CCOCC1)CC2 (stereo not given)	x	-102*	-86	x	x
Cc1cc(C)c(C(=O)NC2CC(C)(C)Cc3c2cnn3-c2cccc(F)c2)[nH]1 (stereo not given)	14	13	9	-2	9
Cn1c(COc2ccccc2)nnc1SCCSc1nnc(COc2ccccc2)n1C	-6	11	-1	0	5
CCCCC(=O)Nc1ccc(C(=O)NCCN2CCOCC2)cc1	-58*	0	0	-4	-1
Cc1[nH]c2ccc(F)cc2c1CCN(Cc1ccco1)C(=S)NC(C)(C)C	-43*	-13	-22	-3	17
O=C1C(=O)C(c2ccccc2)C(=O)C1c1ccccc1 (stereo not given)	x	-20	87*	x	x
O=C(CC(c1ccco1)S(=O)(=O)c1ccccc1)c1ccccc1 (stereo not given)	-5	11	9	-4	0
N#CCCN(NC1=NS(=O)(=O)c2ccccc21)C(=O)c1ccccc1Br	8	-21	-8	10	1
CCCCCCC1CCC(C(=O)NC(C(=O)O)C(C)C)CC1 (stereo not given)	-4	x	4	0	0
O=C(C1CCCN(S(=O)(=O)c2cccc3nsnc23)C1)N1CCN(c2cccc(Cl)c2)CC1 (stereo not given)	-13	x	32*	0	3
COCCNC(=O)c1c(CSc2ccccc2)noc1C(=O)NCc1ccccc1	12	10	6	-1	5
Cc1ccc(C(=O)NCC(=O)N(C)Cc2ccc(Cl)cc2Cl)s1	19	-1	2	-6	0
Cc1nc(SCC(=O)O)c2oc3ccccc3c2n1	-17	-26	-2	0	3
O=C(NCc1ccccc1Cl)c1ccc2oc(=O)n(Cc3ccccc3)c2c1	-33*	x	-3	1	9
O=C(Cn1sc2ccccc2c1=O)Nc1ccc(F)cc1	x	-78*	-17	x	x
CCCN1CCN(CCCNC(=O)c2ccc(CS(=O)c3ccc(OC)cc3)o2)CC1 (stereo not given)	-6	-21	-13	0	3
CC(C)c1ccc(-c2nnn(Cc3nc4ccccc4s3)n2)cc1	-5	-72*	-4	2	10
CCOC(=O)C1=CNS(=O)(=O)NC1c1ccc(C(F)(F)F)cc1 (stereo not given)	x	26	5	x	x
SMILES	D1 antagonist	D3 antag	DRD3 agonist	D1 potentiator	D1 ag
CCOc1ccc(CCNC(=O)COC(=O)c2cccc(N(C)C)c2)cc1OCC	13	1	4	-6	2
COc1ccc([C@H]2CC(=O)C=C(c3ccc(CNC(=O)OC(C)(C)C)cc3)C2)cc1	-3	89	49*	-3	5
O=C(O)CCN(Cc1ccccc1)S(=O)(=O)c1ccc(Cl)cc1F	-38*	u	-14	-2	2
COc1ccc2c(c1)c(CC(=O)OCC(=O)O)c(C)n2C(=O)c1ccc(Cl)cc1	25	-54*	-2	10	1
CCN(CC)c1ccc2cc(NC(=O)CCC(=O)O)c(=O)oc2c1	6	11	10	-4	56*
COc1cc(/C=N/N2C(=O)CSC2=S)ccc1O	2	-21	1	-1	15
COc1cccc(/C(O)=C/c2nc3ccc(C(=O)NCCc4cccc(C)c4)cc3[nH]c2=O)c1	-41*	9	1	-8	46*
C[C@H](CO)N1C[C@H](C)[C@@H](CN(C)S(C)(=O)=O)Oc2ccc(NC(=O)C3CCCCC3)cc2C1=O	x	20	52*	x	x
Cc1cc2oc(=O)cc(CN3CCCC3)c2cc1Cl	x	u	-8	x	x
NC(=O)CCC(=O)N1CCCC(C(=O)c2ccc3c4c(cccc24)CC3)C1 (stereo not given)	1	15	3	-4	2
NS(=O)(=O)c1ccc(NC(=O)c2cccc3ccccc23)cc1	-36*	7	-1	-7	0
CCOc1ccc(CC(=O)C2C(=O)CCCC2=O)cc1OCC	-42*	0	-1	-3	5
Cc1ccnc2nc(C(=O)OCCOc3ccc(F)cc3)nn12	-14	-10	0	0	3
O=[N+]([O-])c1ccc2n[nH]nc2c1	-7	-70*	-5	-2	5
CCCOc1ccc(NC(=O)CC2C(=O)N(c3ccc(OC)cc3)C(=O)N2CCc2ccncc2)cc1 (stereo not given)	-42*	x	1	-2	1
Cc1sc(NC(=O)c2ccco2)nc1-c1ccc2c(c1)CC(C)N2C(=O)C1CC1 (stereo not given)	6	27	42*	9	1
CCC(=O)N1CCc2cc(Br)cc(S(=O)(=O)CCC(=O)N3CCN(c4cccc(C(F)(F)F)c4)CC3)c21	-7	x	-17	0	2
Cc1ccc(S(=O)(=O)c2ncccc2N)cc1	-13	0	0	-7	6
COc1ccc(N(C(=O)c2ccco2)S(=O)(=O)c2ccc(F)cc2)cc1	-58*	u	-1	-10	7
Cc1cc(C)c(OCCCCN(C)C)c(Br)c1	-9	-15	-28	-16	3
Cc1cc(Nc2ccc(C(C)C)cc2)nc(-n2nc(C)cc2C)n1	12	x	-23	3	-1
c1ccc(N2CCN(Cc3cn4cccnc4n3)CC2)cc1	10	-59*	6	-6	0
